Results on 57 compounds are retold here after paper PMC4336329 (PLoS ONE, 2015).

In all, about 310,000 compounds went through this assay and about 14,000 (4.5%) showed an effect of 50% or more. Effects have a minus sign here. What follows is part of a selection rich in strong results, with near analogues and random picks from the rest.
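Further: peak tail current of the secondary pulse compared with the same well before compound.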

In this assay the target is human ether-à-go-go-related gene (hERG) potassium channel (human, UniProt Q12809). The assay is described as follows: primary screen, population patch clamp on CHO cells stably expressing hERG; higher = less effect of the substance.
human ether-à-go-go-related gene (hERG) potassium channel, sequence (Q12809 whole entry, looked up): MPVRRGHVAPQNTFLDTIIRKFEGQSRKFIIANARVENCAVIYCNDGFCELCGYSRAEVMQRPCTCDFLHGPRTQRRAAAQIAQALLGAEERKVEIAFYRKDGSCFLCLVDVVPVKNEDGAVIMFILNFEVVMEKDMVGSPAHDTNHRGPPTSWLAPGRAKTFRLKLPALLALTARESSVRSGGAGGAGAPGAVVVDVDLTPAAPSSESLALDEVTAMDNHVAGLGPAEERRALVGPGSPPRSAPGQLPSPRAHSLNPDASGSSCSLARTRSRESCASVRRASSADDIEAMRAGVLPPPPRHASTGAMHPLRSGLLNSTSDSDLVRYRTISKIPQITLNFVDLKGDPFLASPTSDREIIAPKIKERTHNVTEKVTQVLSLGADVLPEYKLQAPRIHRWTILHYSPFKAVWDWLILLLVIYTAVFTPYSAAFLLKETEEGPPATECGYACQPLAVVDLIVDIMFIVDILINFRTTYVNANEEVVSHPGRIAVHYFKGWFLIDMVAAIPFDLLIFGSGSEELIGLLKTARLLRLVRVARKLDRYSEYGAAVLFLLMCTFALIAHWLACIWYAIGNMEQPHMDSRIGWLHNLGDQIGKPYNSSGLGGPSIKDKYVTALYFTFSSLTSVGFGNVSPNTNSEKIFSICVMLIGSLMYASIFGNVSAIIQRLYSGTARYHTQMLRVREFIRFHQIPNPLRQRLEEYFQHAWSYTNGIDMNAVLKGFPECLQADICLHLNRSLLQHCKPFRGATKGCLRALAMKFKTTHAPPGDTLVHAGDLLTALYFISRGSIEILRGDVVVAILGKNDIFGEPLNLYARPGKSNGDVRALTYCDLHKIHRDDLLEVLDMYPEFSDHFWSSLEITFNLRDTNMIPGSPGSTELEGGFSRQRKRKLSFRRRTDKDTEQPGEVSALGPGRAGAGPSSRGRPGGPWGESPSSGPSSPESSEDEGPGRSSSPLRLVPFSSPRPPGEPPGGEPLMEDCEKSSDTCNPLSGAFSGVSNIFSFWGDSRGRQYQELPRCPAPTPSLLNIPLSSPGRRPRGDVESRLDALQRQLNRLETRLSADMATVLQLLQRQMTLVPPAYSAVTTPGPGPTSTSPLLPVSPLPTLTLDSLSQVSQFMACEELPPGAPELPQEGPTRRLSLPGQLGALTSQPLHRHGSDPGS
Regarding `COc1ccc(CN(C)CC(=O)NC(C)c2ccccc2)c(OC)c1` (stereo not drawn), the “hERG current change (%, negative = inhibition) at 10uM” value is listed as -13.8%. The result for `O=C(O)Cc1nc2nc3c(c(=O)n2[nH]1)CCCC3` reads 16.3%.

Turning to `COc1cc(C2Nc3cccc4cccc(c34)N2)ccc1OC(C)=O`, the “hERG current change (%, negative = inhibition) at 10uM” value is listed as 11.2%. The result for `c1ccc(-n2nnnc2-c2cnc(-c3cccnc3)nc2-c2cccs2)cc1` reads -10.6%. In the case of `Cc1nc2ccc(P(=O)(O)O)cc2s1` it was 16.2%; in that of `Cc1ccc(Nc2nc(N)nc(CN3CCCCCC3)n2)cc1`, -72.1%; in that of `CCOC(=O)C(Cc1ccc(OC)c([N+](=O)[O-])c1)NC(=O)CCC(=O)Nc1ccc(C)cc1` (stereo not drawn), -26.2%. As for `O=C(CN1CCN(C(c2ccccc2)c2ccccc2)CC1)N1N=CCC1c1ccccc1` (stereo not drawn), the “hERG current change (%, negative = inhibition) at 10uM” value is given as -50.1%. The result for `Cc1cc(N2CCOCC2)nc2ccc(NC(=S)N3CCN(Cc4ccccc4)CC3)cc12` reads -33.6%; that for `COC(=O)COc1ccc(C2Nc3c(Cl)ccc(C(=O)O)c3C3C=CCC32)cc1` (stereo not drawn), 12.9%; that for `NC(=O)c1c(NC(=O)C2c3ccccc3Oc3ccccc32)sc2c1CCCCC2`, 6.4%.

With `COCCn1c(C)cc(C2=NNC(=Nc3ccc(Cl)cc3Cl)SC2)c1C`, the “hERG current change (%, negative = inhibition) at 10uM” value is 7.57%.

Take `CN(Cc1nc2ccccc2c(=O)[nH]1)CC(O)COCc1ccco1` (stereo not drawn): the “hERG current change (%, negative = inhibition) at 10uM” value was -13.9%. Regarding `COc1ccc(-c2nn(-c3ccccc3)cc2C(=O)NCC2CCCO2)cc1` (stereo not drawn), the “hERG current change (%, negative = inhibition) at 10uM” value is listed as -0.557%.

Turning to `S=C(NCCc1ccccc1)N1CCN(C23CC4CC(CC(C4)C2)C3)CC1`, the “hERG current change (%, negative = inhibition) at 10uM” value was -75.2%. In the case of `CCCCOc1cccc(C(=O)Nc2ccc(NC(=O)c3ccco3)cc2)c1` it was 8.63%; in that of `CCCN1CCN(C(=O)c2oc3ccccc3c2NC(=O)COc2ccc(OC)cc2)CC1`, -79.5%.

Regarding `CC(=C/c1ccco1)/C=N/NC(=O)Cc1cccn1C`, the “hERG current change (%, negative = inhibition) at 10uM” value is on record as -6.63%. Consider `Oc1cccc(Nc2nc(N3CCOCC3)nc(N3CCOCC3)n2)c1`, for which the “hERG current change (%, negative = inhibition) at 10uM” value stood at 8.76%. In the case of `COCCN1C(=O)CC(NNC(=O)c2ccc(S(=O)(=O)N3CCCC3)cc2)C1=O` (stereo not drawn) it was 10%; in that of `O=c1oc2cc(OCc3ccc(C(F)(F)F)cc3)ccc2cc1-c1ccccn1`, 10.4%; in that of `O=C(CNC(=O)c1ccc(-c2ccccc2)cc1)Nc1ccc(S(=O)(=O)Nc2ncccn2)cc1`, 4.04%. In the case of `Nc1nc(Nc2ccccc2)nc(NC2CCCCC2)c1[N+](=O)[O-]` it was 18.9%; in that of `CC(C)(CNC(=O)COc1ccccc1Cc1ccccc1)N1CCOCC1`, -55.6%. The result for `O=C1c2ccccc2C(=O)N1CCCCSc1nnc2c(Cl)cc(Cl)cn12` reads -80.2%; that for `CC(=O)Nc1ccc(S(=O)(=O)N(Cc2cccnc2)Cc2cc3ccccc3[nH]c2=O)cc1`, 11.4%. In the case of `O=[N+]([O-])c1ccc(OCC(O)CNCCNc2nccc(C(F)(F)F)n2)cc1` (stereo not drawn), the “hERG current change (%, negative = inhibition) at 10uM” value is reported as -79.2%. Consider `Cc1ccccc1-c1cc(C(=O)NCc2cccs2)nn1CC1CC(c2cccc([N+](=O)[O-])c2)=NO1` (stereo not drawn), for which the “hERG current change (%, negative = inhibition) at 10uM” value is on record as 4.08%. Regarding `Cc1cc(C)nc(S/C=C/C(=O)c2ccccc2F)n1`, the “hERG current change (%, negative = inhibition) at 10uM” value was 5.02%. Consider `Oc1ccc(C[C@H]2CNCCN2CCc2cccc3ccccc23)cc1`, for which the “hERG current change (%, negative = inhibition) at 10uM” value was -17.7%. The result for `CCCc1[nH]n(-c2ccc(F)cc2)c(=O)c1C=Nc1ccc(C)cc1` reads 4.95%. The result for `COc1ccc(Nc2cc(C)nc3c(C)cccc23)cc1OC` reads -21.3%. In the case of `OC(COc1cccc2ccccc12)CN1CCCC1` (stereo not drawn) it was -29.4%; in that of `CSCCC(NC(=O)COc1ccccc1)C(=O)N1CCOCC1` (stereo not drawn), -9.88%; in that of `C[C@H]1C=C(C(=O)NCc2ccccc2)O[C@@H](OCc2ccc(CO)cc2)C1`, -10.5%. Regarding `COC(=O)[C@@]1(Cc2ccc(F)cc2)[C@H]2c3cc(C(=O)N4CCCC4)n(CCc4ccc(O)c(O)c4)c3C[C@H]2CN1C(=O)c1ccccc1`, the “hERG current change (%, negative = inhibition) at 10uM” value stood at -15.5%.

As for `CCc1ccc(CN2CCC(n3nccc3NC(=O)c3ccc4c(c3)OCO4)CC2)cc1`, the “hERG current change (%, negative = inhibition) at 10uM” value was -72%. The result for `CN1CCN(C(=O)CCc2nc3ccccc3c(=O)[nH]2)CC1` reads 21.9%; that for `CCN(CC)CCNCC(O)(c1ccc(Cl)cc1)c1ccc(Cl)cc1`, -82.4%; that for `CCCN1CCN(C(=O)C2CCN(c3nnc(C)c4c(C)n(-c5ccc(C)cc5)nc34)CC2)CC1`, -32.3%. Regarding `Cn1c(SCC(=O)N2CCOCC2)nnc1-c1ccc2ncccc2c1`, the “hERG current change (%, negative = inhibition) at 10uM” value was 15.4%. In the case of `CN1CCN(C(=O)/C(=C/c2ccccc2Cl)NC(=O)c2ccccc2)CC1` it was -10.8%; in that of `Cc1ccc(S(=O)(=O)CCC(=O)Nc2ccc3nc(C)sc3c2)cc1`, 3.75%.

`O=P(CCN1CCCCC1)(c1ccccc1)c1ccccc1`: the “hERG current change (%, negative = inhibition) at 10uM” value came out at -5.98%. For `COc1cccc(NC(=O)CN(C)C(C)C(=O)Nc2ccc(C(C)=O)cc2)c1` (stereo not drawn), the “hERG current change (%, negative = inhibition) at 10uM” value is -22.9%. In the case of `COCCCN1C(=O)c2ccccc2C1C(=O)NC1CCCCCC1` (stereo not drawn) it was -2.83%. Regarding `NS(=O)(=O)c1ccc(NC(=O)c2cc(-c3cc(Cl)ccc3O)n[nH]2)cc1`, the “hERG current change (%, negative = inhibition) at 10uM” value is 15.7%. The result for `CC(C)Oc1ccc(C(=O)NCC(=O)N2CCN(S(=O)(=O)/C=C/c3ccccc3)CC2)cc1` reads -67.6%. In the case of `CC1=C(C(=O)Nc2ccccc2)C(c2ccc3c(c2)OCO3)C2=C(CCCC2=O)N1` (stereo not drawn), the “hERG current change (%, negative = inhibition) at 10uM” value is recorded as -14.2%.

For the compound `Cc1cc(N2CCCC2)nc(-c2ccccc2O)n1`, the “hERG current change (%, negative = inhibition) at 10uM” value is listed as -1.15%. The result for `COc1ccc(OCC(O)Cn2c(Nc3ccccc3)nc3c2c(=O)n(C)c(=O)n3C)cc1` (stereo not drawn) reads 2.94%; that for `COc1ccc(NC(=O)COC(=O)c2ccccc2SCC(=O)N2CCCC2)cc1`, -53.9%. The result for `CN(CCNC(=O)C1CCC(=O)N(Cc2ccc(Cl)cc2)C1)CCc1ccccc1` (stereo not drawn) reads -72.6%; that for `Cl.O=C(CNCC1CCCCC1)Nc1ccc(OC(F)(F)F)cc1`, -62.4%; that for `O=[N+]([O-])c1cc([As](=O)(O)O)ccc1O`, 19.8%. In the case of `O=C(NCCCN1CCOCC1)c1cc(Cl)ccc1Cl` it was 11.5%; in that of `Cc1cc(C)c(N=Cc2c(O)[nH]c(=O)[nH]c2=O)c(C)c1`, 11.6%.
